p53ts 32C tox = qHTS Screen for Compounds that Selectively Target Cancer Cells with p53 Mutations: Cytotoxicity of p53ts Cells at the Permissive Temperature | 130,000 tested, 0.93% active | H1299-p53A138V at 32C, ATP luminescence viability, 24 h | Potency, µM (highest dose often 46.1 µM), for the others: top-dose activity change, negative = cytotoxicity, actives largely listed as cytotoxic | AID 924, 2007;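 further: 0% = DMSO and -100% = full killing by reference compound; nearly all actives have a fitted effect of over 55% in size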
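H1299-p53 A138V cells (temperature-sensitive p53) exposed 24 h to up to 46 uM compound at 32C, where p53 is wild-type in conformation. Viability read as ATP luminescence and normalised to DMSO and 100 uM tamoxifen. AC50 fitted with the Hill equation.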
IkB signaling = IkB Signaling | ABC-DLBCL IkBa-CBG/CBR dual luciferase ratio, 4 h; response scale: scaled: untreated 0%, proteasome inhibitor 100% | Potency, µM (series often up to 57.1 µM), for inactives: at the top dose IkBa stabilization activation | 110,000 tested, 0.04% active; active means well fitted curve in the direction sought with a large enough effect in the signal ratio, not every such curve was filed as active; inconclusive means small, poorly fitted or top-dose-only effect, or a change in a side signal; the % refers to the signal ratio;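 further: the direction sought is a rising ratio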
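Luminescence ratio of IκBα-fused green versus native red beetle luciferase in OCI-Ly3 cells, 4 h post-doxycycline with compound; red signal alone, scaled from basal (0%) to zero light (-100%), flagged nonspecific or cytotoxic effects.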
p53ts 39C tox = qHTS Screen for Compounds that Selectively Target Cancer Cells with p53 Mutations: Cytotoxicity of p53ts Cells at the Nonpermissive Temperature; H1299-p53A138V viability at 39C, ATP luminescence, 24 h; Potency, µM (doses to about 46.1 µM), without a hit: top-dose activity change, negative = cell killing, hits mostly cytotoxic; 130,000 tested, 1.5% active; further: on the % scale 0 is the no-effect control and ±100 the full control effect; nearly all actives have a fitted effect of over 55% in size
Imprint erasure = qHTS Assay for Compounds that Induce Erasure of Genomic Imprints | mouse ES Peg3-LacZ reporter, beta-gal luminescence, 40 h | 110,000 tested, 0.02% active | Potency, µM (doses to about 60.7 µM), without a hit: at the top dose activity change, positive = activation, hits mostly activators
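Gelatin-coated wells received 300 freshly trypsinized female ES cells with a Peg3LacZ-Neo reporter on the maternal allele, then incubated 40 hours at 37C. BetaGlo was added for 5 minutes at room temperature before a single luminescence read.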
Starred values were filed as active, the others as inactive; u = inconclusive; x = no result given; ! = not active in a repeat; [ ] = another dose, or the depositor's remark. Compounds with a hit are over-represented: about 1.7% of the library has one in this group of screens. Unless noted, the call rests on the fitted dose curve; in most records, active means well fitted curve in the direction sought with a large enough effect; inconclusive means small, poorly fitted or top-dose-only effect, or another doubt; inactive means no such curve, though single readings can be large; an effect the other way counts as inactive or inconclusive. Potency means the concentration at half of the fitted maximal effect.

SMILES	p53ts 32C tox	IkB signaling	p53ts 39C tox	Imprint erasure
O=C(NCc1cccnc1)C1CCN(Cc2cc3ccccc3n2Cc2ccccc2)CC1	10.7%	0.5%	4.5%	-12.6%[10.9 µM]
CSc1cccc(Nc2cc(C(=O)NCCCN(Cc3ccccc3)C(C)C)c3ccccc3n2)c1	u	-5.0%	15.8µM*	-13.2%[10.9 µM]
CCOC(=O)c1ccc(NS(=O)(=O)c2ccc(Br)s2)cc1	-2.0%	17.6%	-8.0%	-5.2%[10.9 µM]
CC(=O)O[C@H]1CC[C@@]2(C)[C@@H](CC[C@@]3(C)[C@H]2C(=O)C=C2[C@H]4C[C@](C)(C(=O)OCCN5CCCCC5)CC[C@]4(C)CC[C@@]23C)C1(C)C	x	1.6%[11.4 µM]	x	x
O=C(Nc1ccc(F)cc1)c1cccn1-c1nnc(N2CCCCC2)s1	-22.9%	1.2%	-27.9%	3.5%[10.9 µM]
COc1cccc(-c2cn3nc4c(nc3n2)CCCC4)c1	5.01µM*	u	5.01µM*	-94.2%
OC[C@H]1O[C@@H](n2cnc3cncnc32)[C@H](O)[C@@H]1O	u	x	10µM*	-12.0%
CCN1CCN(c2ncnc3c2cnn3-c2ccc(C)cc2)CC1	-17.1%	-0.8%	u	-12.2%[10.9 µM]
Nc1nc(-c2ccc3c(c2)CCCC3)cs1	u	-0.6%	12.6µM*	7.1%
CCOc1ccc(-c2[nH]ncc2Oc2cccc(OC)c2)c(O)c1	-23.3%	6.3%	15.8µM*	-21.6%
CCOc1ccc2nc(NC(=O)COC)sc2c1	u	8.0%	u	-68.5%
Clc1ccccc1-c1nc(-c2ccncc2)no1	-5.8%[9.22 µM]	1.2%[11.4 µM]	-5.3%[9.22 µM]	-20.0%[10.9 µM]
CCCN(CCC)C(=O)CSc1nc2sc3c(c2c(=O)n1-c1ccccc1)CCN(C(C)=O)C3	26.6%	4.7%	7.9%	22.4%[10.9 µM]
CCOc1cc(CNCCSc2nnnn2C)ccc1OCc1ccc(Cl)cc1Cl	35.5µM*	u	12.6µM*	-13.5%[10.9 µM]
O=C(CC(c1ccccc1)c1cc(Br)ccc1O)NCCN1CCOCC1 (stereo unspecified)	0.7%	3.8%	7.6%	-7.4%
CCc1ccc(NC(=O)C(=O)NCCc2sc(-c3ccc(OC)c(OC)c3)nc2C)cc1	-6.2%	-1.4%	u	4.1%[10.9 µM]
CC1(N)CCC(C(C)(C)N)CC1 (stereo unspecified)	9.9%[1.84 µM]	5.0%	15.6%	-3.8%
O=C(O)C[C@H](Nc1ccccc1)C(=O)O	-1.8%[9.22 µM]	0.6%[11.4 µM]	-22.2%[9.22 µM]	2.8%[10.9 µM]
CCN1CCN(c2cc(C)c3cc(NC(=O)/C=C/c4cccc(OC)c4OC)ccc3n2)CC1	u	11.0%	u	-1.7%[10.9 µM]
CCOc1ccc2nc(NC(=O)Nc3cccs3)sc2c1	15.8µM*	u	10µM*	-56.2%
CCCCN(C)S(=O)(=O)c1ccc(C(=O)Nc2nnc(-c3cccs3)o2)cc1	-23.9%	u	7.94µM*	-45.5%
O=C(c1cc2ccc3cccnc3c2[nH]1)N1CCN(c2cccc(Cl)c2)CC1	6.1%	9.7%	44.5%	23.6%[10.9 µM]
O=C(Nc1nc2c(s1)CCCC2)c1cccs1	10µM*	u	10µM*	x
CCC(=O)C1=C(c2ccc(F)cc2)N(C(=O)CC)n2cnnc2S1	8.6%	u	66.3%	-36.4%[10.9 µM]
O=C(O)/C=C(/C(=O)O)[C@]12CCN3CC4=CCO[C@@H]5CC(=O)N[C@@H]1C5[C@H]4C[C@H]32 (stereo partly specified)	x	x	x	4.2%[10.9 µM]
SMILES	p53ts 32C tox	IkB signaling	p53ts 39C tox	Imprint erasure
Cc1c(CNC(C)CCc2ccccc2)c(C(=O)O)c(C)n1Cc1ccc(F)cc1Cl (stereo unspecified)	6.4%	u	-6.8%	18.5%[10.9 µM]
O=C(NC1CC1)c1ccc(Cn2c(SCc3ccccc3F)nc3cccnc32)cc1	15.8µM*	x	x	x
CCc1ccc2nc(N3CCC(C(=O)O)CC3)sc2c1	6.31µM*	u	6.31µM*	-9.9%[10.9 µM]
CC(=O)[C@@]1(O)CC[C@H]2[C@H]3C[C@@H](C)C4=CC(=O)C=C[C@]4(C)[C@@]3(F)[C@@H](O)C[C@]21C	1.1%[20.6 µM]	10.6%[25.6 µM]	-7.9%[20.6 µM]	-3.1%[16.8 µM]
COC(=O)c1cc(NC(=O)Cn2nc(C)n3cccc3c2=O)cc(C(=O)OC)c1	-4.1%	u	-1.3%	-17.8%[10.9 µM]
CC1CCn2c(nc3cc(C(=O)NCCc4ccccc4)ccc32)C1 (stereo unspecified)	15.8µM*	-2.4%	u	-13.2%[10.9 µM]
Cc1ccc2cc3cc(C(=O)N4CCCCC4C)oc3nc2c1 (stereo unspecified)	12.6µM*	1.0%	u	-25.0%
Cc1ccn2c(Nc3ccc(C(C)C)cc3)c(-c3cccnc3)nc2c1	-1.1%	u	25.1µM*	-10.8%[10.9 µM]
CCc1ccc2oc(-c3cc(N)ccc3O)nc2c1	12.6µM*	u	12.6µM*	-70.6%
COc1ccccc1CNC(=O)CCn1nc(C)c2c(C)n(-c3ccccc3)nc2c1=O	6.9%	2.4%	2.6%	27.1%[10.9 µM]
COc1ccccc1Nc1nn2c(=O)c3ccc(C(=O)NCc4cccs4)cc3nc2s1	3.16µM*	u	10µM*	-27.5%[10.9 µM]
COc1ccc(C2CC(=O)N(CC(=O)Nc3ccc(C(F)(F)F)cc3)c3ccccc3S2)cc1 (stereo unspecified)	6.1%	u	u	-6.2%[10.9 µM]
Fc1ccc([C@@H]2CCNC[C@H]2COc2ccc3c(c2)OCO3)cc1	u	x	12.6µM*	-30.9%
CCc1ccc2oc(-c3cc(NC(=O)c4cccs4)ccc3Cl)nc2c1	-19.8%	u	1.0%	-15.9%[10.9 µM]
Cc1ccc2cc3cc(C(=O)N(C)c4ccccc4C)oc3nc2c1	u	-1.6%	10µM*	-19.0%[10.9 µM]
Cn1c(-c2ccc(Br)o2)nc2ccccc21	7.94µM*	8.2%	10µM*	-99.1%
Cc1cccc(Nc2nc(-c3cccs3)cs2)n1	u	x	-19.6%	x
Cc1ccc(NC(=O)Cn2c(=O)n(Cc3ccco3)c(=O)c3ccc(C(=O)NC4CCCC4)cc32)c(C)c1	-26.5%	-1.1%	12.6µM*	-12.3%[10.9 µM]
CS(=O)(=O)c1ccc(Sc2nc3ccccc3s2)c([N+](=O)[O-])c1	x	x	22.4µM*	x
COc1cc(NC(=O)CSc2ccc(-c3sc(-c4ccccc4)nc3C)nn2)cc(OC)c1	-2.2%	7.5%	-8.9%	-19.5%[10.9 µM]
COc1ccc(-n2nnnc2SCC(=O)NCCc2ccccc2)cc1	0.2%	-2.7%	24.8%	6.7%[10.9 µM]
COc1ccccc1CNc1ncncc1-c1cccc(C#N)c1	-0.1%	1.1%[11.4 µM]	3.6%	26.7%
CC(=O)Nc1ccc(SCC(=O)c2cc(C)n(Cc3cccs3)c2C)cc1	2.51µM*	0.4%	2.51µM*	-26.7%
COc1ccc(Nc2c3c(nc4ccc(NC(=O)/C=C/c5cccc(OC)c5OC)cc24)CCCC3)cc1OC	10µM*	u	10µM*	-34.2%[10.9 µM]
O=C(CC1CCCC1)OCn1nnc2ccccc2c1=O	8.2%	0.5%	-3.8%	-3.7%

Screening results (PubChem BioAssay)
